Measured values published in PubChem BioAssay.
Calls of active or inactive are those of the source.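 Rule for the calls, unless noted: active = inhibition of the reporter signal at or above 50%; inactive = inhibition below 50%.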

How the values were obtained:
[1] = inhibitors of TNFa-induced NFkB p65 translocation, primary screen, imaging, HUVEC, MLSMR starter and 10KST1 sets (AID 438;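 active = inhibition above 20% together with a positive visual image hit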;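 note: compound added about 3h40 before a 20 min TNFalpha stimulation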;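 for inhibition: signal is the nuclear over cytoplasmic p65 intensity ratio per well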); details: HUVEC TNFa-induced p65 nuclear translocation; cell count: measured here: nuclei count (cytotoxicity indicator), at 2.08 µM; inhibition: at 2 µM, stronger effect = higher value, 0% TNFa-plus-vehicle, 100% no-TNFa wells
[2] = inhibitors of mutant huntingtin aggregation, primary screen, imaging, exon1htt(103Q)mCFP cells, high-content imaging (AID 483;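 active = visual image review flags a hit and inhibition of aggregation exceeds 20%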;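 note: compound exposure lasted 3 days before fixation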;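 for nuclei count: percent of the per-plate median nuclei count of sample wells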); details: exon1htt(103Q)mCFP cell line, aggregate imaging, at 2 µM; inhibition of aggregation: stronger effect = higher value; nuclei count: measured here: cell count, toxicity
[3] = inhibitors of E-selectin induction by TNFa, primary screen, imaging, HUVEC, immunofluorescence, MLSMR starter and 10KST1 sets (AID 487;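 active = visually confirmed hit in the image check and inhibition above 20%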;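 for inhibition: signal is fraction of cell area covered by stained E-selectin grains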;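 for nuclei count: 100% = median nuclei count of all wells on the same plate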); details: HUVEC TNFalpha-induced E-selectin immunofluorescence imaging, at 2 µM; inhibition: stronger effect = higher value; nuclei count: measured here: cell number, toxicity
[4] = biological target: Voltage-gated potassium channel subunit beta-2 (Rattus norvegicus) (UniProt P62483); experiment: KvBeta enzyme negative modulators, primary screen, biochemical, NADPH fluorescence (AID 622;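 active = fluorescence slope higher than the sample average by over 3 SD, cut at about -0.22 in these data, passing the limit was not always enough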;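 note: slope of raw intensity against log time taken from 70 to 1610 s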); details: recombinant KvBeta, 4-cyanobenzaldehyde reduction, at 10 µM, stronger effect = higher value
Sequence of Voltage-gated potassium channel subunit beta-2 (Rattus norvegicus) (P62483 whole entry, looked up): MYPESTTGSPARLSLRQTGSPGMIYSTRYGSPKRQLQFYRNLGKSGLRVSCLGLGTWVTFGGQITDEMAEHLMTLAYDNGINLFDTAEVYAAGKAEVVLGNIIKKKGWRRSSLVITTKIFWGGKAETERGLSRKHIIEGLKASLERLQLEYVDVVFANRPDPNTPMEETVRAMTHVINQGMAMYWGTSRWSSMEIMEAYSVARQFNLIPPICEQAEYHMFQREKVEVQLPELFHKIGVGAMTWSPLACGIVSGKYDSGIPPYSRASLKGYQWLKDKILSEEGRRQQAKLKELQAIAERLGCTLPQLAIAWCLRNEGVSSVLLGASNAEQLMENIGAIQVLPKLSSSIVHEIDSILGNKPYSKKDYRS

[5] = biological target: Voltage-gated potassium channel subunit beta-2 (Rattus norvegicus) (UniProt P62483); experiment: KvBeta positive modulators, primary screen, biochemical, NADPH fluorescence (AID 623;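 active = NADPH fluorescence slope more negative than the mean of all samples by about 3 SD, 99.7% confidence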;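 note: fluorescence intensity change per second fitted from 20 to 320 s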); details: Recombinant KvBeta, NADPH fluorescence decrease slope, 10 min; at 10 µM; stronger effect = lower value
[6] = biological target: Alpha-2C adrenergic receptor (Homo sapiens) (UniProt P18825); experiment: modulators of alpha2C/GIRK thallium flux, primary screen, cell-based, HEK293 alpha2C/GIRK1/2 (AID 624;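 active = fluorescence slope after compound addition differing from the mean of all screened samples at 99.7% confidence, in either direction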;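 note: slope of fluorescence ratio to pre-addition baseline per second over 15 to 24 s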); details: thallium flux BTC fluorescence, at 10 µM, actives lie on both sides
Sequence of Alpha-2C adrenergic receptor (Homo sapiens) (P18825 whole entry, looked up): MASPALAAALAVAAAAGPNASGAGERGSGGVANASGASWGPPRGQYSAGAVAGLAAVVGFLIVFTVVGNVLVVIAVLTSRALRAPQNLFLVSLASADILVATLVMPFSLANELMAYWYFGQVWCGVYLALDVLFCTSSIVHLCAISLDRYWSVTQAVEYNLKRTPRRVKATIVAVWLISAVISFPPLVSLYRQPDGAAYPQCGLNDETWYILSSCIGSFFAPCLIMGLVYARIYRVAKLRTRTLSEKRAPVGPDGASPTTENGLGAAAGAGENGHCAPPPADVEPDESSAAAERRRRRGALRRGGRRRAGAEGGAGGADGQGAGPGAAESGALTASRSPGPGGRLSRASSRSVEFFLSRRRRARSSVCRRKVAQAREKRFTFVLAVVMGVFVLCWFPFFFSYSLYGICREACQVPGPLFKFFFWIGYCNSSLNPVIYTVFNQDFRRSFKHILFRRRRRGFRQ

[7] = inhibitors of Sendai virus-induced IRF3 signaling, primary screen, TLR/RLR signaling modifier project, cell-based, Sendai virus stimulus, luciferase, 10K MLSCN set (AID 602276;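 active = inhibition at or above 50% at 10 µM; inactive = inhibition below 50%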;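 note: firefly luciferase from ISG56 promoter only with Renilla not read in this screen; 0% = Sendai virus plus DMSO and 100% = medium plus DMSO without virus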); details: HEK293 RL24 IRF3 luciferase reporter, at 10 µM, stronger effect = higher value
[8] = inhibitors of poly I:C-induced TLR3 signaling, primary screen, cell-based, poly I:C stimulus, luciferase, 10K MLSCN set (AID 602277); details: HEK293-TLR3 RL24 IRF3 luciferase reporter, at 10 µM, stronger effect = higher value

Row | SMILES | cell count [1] | inhibition [1] | inhibition of aggregation [2] | nuclei count [2] [%] | inhibition [3] | nuclei count [3] [%] | fluorescence slope [4] | NADPH fluorescence slope [5] | slope [6] | inhibition [7] | inhibition [8]
1 | O=C(NCc1cccs1)C1CC(=O)N(C2CCCC2)C1 (configuration not stated) | 376 | -14.4% (inactive) | -18.1% (inactive) | 97.2 | -121% (inactive) | 172 | -0.56 (inactive) | 4.8e-05 (inactive) | 0.00628 (inactive) | -9.61% (inactive) | -21.8% (inactive)
2 | CC1(C)NC(=O)N(CC(O)CN2CCCC2)C1=O (configuration not stated) | 317 | -4.8% (inactive) | 4.1% (inactive) | 85.6 | -48.6% (inactive) | 72.8 | -0.543 (inactive) | 4.5e-05 (inactive) | 0.00702 (inactive) | 6.37% (inactive) | -4.68% (inactive)
3 | Cc1ccc(C2=N/C(=C/N3CCOCC3)C(=O)O2)cc1 | 302 | 3.3% (inactive) | 14% (inactive) | 96.4 | 8.3% (inactive) | 98.9 | -0.512 (inactive) | -2.4e-05 (inactive) | 0.00711 (inactive) | -49.1% (inactive) | -197% (inactive)
4 | CCOc1ccc(OCc2cccc(C(=O)N3CCCC3)c2)cc1 | 488 | 0% (inactive) | -4.9% (inactive) | 103 | 3.3% (inactive) | 106 | -0.423 (inactive) | -3.1e-05 (inactive) | 0.00502 (inactive) | -43% (inactive) | -105% (inactive)
5 | CN(C)S(=O)(=O)c1ccc(/C(O)=C2/C(=O)C(=O)N(CCN3CCCCC3)C2c2cccnc2)cc1 (configuration not stated) | 391 | 5.5% (inactive) | 5.7% (inactive) | 88.2 | -68.5% (inactive) | 113 | -0.396 (inactive) | 2e-05 (inactive) | 0.00576 (inactive) | -17.9% (inactive) | -24% (inactive)
6 | COc1cc(OC)c(C2N(C)c3ccccc3N2C)cc1OC | 403 | 1.7% (inactive) | -0.8% (inactive) | 111 | -64.6% (inactive) | 105 | -0.502 (inactive) | -1.1e-05 (inactive) | 0.00623 (inactive) | -3.76% (inactive) | 26.3% (inactive)
7 | c1ccc2c(c1)c1c3n2CCNC3CCC1 (configuration not stated) | 663 | -11.5% (inactive) | -9.5% (inactive) | 103 | -119% (inactive) | 102 | -0.364 (inactive) | -2e-05 (inactive) | 0.00436 (inactive) | 15.3% (inactive) | 14% (inactive)
